According to ChEMBL document CHEMBL2218924, “A broad activity screen in support of a chemogenomic map for kinase signalling research and drug discovery” (Biochem J, 2013):

Columns and labels:
[1] = biological target: T1, Ephrin type-A receptor 3 (Homo sapiens) (UniProt P29320); settings: at 10 µM
T1 sequence (whole entry): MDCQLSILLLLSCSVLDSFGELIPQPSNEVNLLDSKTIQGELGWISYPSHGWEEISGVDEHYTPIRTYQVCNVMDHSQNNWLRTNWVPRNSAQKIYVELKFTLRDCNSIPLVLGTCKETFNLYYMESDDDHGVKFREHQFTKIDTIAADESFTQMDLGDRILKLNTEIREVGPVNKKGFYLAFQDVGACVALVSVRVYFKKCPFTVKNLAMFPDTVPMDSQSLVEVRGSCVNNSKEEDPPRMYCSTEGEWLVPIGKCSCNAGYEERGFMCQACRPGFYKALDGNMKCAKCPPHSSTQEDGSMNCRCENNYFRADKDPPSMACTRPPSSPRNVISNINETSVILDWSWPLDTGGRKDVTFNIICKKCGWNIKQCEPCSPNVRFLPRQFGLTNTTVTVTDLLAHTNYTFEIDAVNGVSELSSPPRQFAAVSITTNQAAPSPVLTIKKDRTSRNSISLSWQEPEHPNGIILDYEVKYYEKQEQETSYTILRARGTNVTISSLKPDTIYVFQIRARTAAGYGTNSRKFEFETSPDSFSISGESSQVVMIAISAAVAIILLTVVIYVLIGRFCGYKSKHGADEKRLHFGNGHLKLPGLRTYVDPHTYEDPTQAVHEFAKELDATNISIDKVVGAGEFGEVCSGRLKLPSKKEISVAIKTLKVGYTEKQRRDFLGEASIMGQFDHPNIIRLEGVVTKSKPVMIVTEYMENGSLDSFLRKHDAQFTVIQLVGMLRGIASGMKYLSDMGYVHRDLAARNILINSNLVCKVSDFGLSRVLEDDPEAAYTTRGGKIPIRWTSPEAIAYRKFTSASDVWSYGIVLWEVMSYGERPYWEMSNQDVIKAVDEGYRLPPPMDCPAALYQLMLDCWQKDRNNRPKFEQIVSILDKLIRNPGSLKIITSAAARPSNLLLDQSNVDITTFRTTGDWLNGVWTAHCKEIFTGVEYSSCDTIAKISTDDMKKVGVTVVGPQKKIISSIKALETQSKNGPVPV

[2] = biological target: Ephrin type-A receptor 4 (Homo sapiens) (UniProt P54764); settings: at 1 µM
[3] = biological target: Ephrin type-A receptor 4 (Homo sapiens) (UniProt P54764); settings: at 10 µM
[4] = biological target: Ephrin type-A receptor 5 (Homo sapiens) (UniProt P54756); settings: at 1 µM
[5] = biological target: Ephrin type-A receptor 5 (Homo sapiens) (UniProt P54756); settings: at 10 µM
[6] = biological target: Ephrin type-A receptor 7 (Homo sapiens) (UniProt Q15375); settings: at 1 µM
[7] = biological target: Ephrin type-A receptor 7 (Homo sapiens) (UniProt Q15375); settings: at 10 µM
[8] = biological target: T2, Ephrin type-A receptor 8 (Homo sapiens) (UniProt P29322); settings: at 1 µM
T2 sequence (whole entry): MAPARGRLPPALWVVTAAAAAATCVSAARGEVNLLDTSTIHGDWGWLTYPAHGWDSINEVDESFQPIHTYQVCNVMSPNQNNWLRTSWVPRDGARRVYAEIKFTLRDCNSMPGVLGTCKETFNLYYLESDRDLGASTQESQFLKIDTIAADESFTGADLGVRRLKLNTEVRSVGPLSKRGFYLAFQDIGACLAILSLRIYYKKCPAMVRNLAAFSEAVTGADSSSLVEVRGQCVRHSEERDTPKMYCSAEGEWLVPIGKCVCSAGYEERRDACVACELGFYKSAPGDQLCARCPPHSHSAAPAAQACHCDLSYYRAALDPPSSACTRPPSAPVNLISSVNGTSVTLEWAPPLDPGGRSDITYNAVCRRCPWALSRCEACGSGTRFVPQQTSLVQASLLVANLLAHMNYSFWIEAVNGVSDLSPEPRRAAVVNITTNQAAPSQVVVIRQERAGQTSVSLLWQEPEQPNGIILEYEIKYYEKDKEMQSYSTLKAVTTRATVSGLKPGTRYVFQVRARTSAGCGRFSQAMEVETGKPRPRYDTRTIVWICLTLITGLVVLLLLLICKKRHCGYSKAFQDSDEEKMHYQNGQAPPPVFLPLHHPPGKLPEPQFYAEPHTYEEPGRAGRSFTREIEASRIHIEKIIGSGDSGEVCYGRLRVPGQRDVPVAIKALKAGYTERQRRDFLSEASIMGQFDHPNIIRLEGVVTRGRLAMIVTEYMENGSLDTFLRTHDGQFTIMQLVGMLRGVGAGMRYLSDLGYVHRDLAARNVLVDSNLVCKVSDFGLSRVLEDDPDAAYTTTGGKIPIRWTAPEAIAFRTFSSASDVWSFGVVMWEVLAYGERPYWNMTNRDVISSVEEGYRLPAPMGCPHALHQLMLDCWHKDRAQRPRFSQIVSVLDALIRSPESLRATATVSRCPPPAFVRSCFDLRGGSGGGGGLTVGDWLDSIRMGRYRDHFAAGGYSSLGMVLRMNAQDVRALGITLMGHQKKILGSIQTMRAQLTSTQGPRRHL

[9] = biological target: T2, Ephrin type-A receptor 8 (Homo sapiens); settings: at 10 µM
[10] = biological target: T3, Ephrin type-B receptor 1 (Homo sapiens) (UniProt P54762); settings: at 1 µM
T3 sequence (whole entry): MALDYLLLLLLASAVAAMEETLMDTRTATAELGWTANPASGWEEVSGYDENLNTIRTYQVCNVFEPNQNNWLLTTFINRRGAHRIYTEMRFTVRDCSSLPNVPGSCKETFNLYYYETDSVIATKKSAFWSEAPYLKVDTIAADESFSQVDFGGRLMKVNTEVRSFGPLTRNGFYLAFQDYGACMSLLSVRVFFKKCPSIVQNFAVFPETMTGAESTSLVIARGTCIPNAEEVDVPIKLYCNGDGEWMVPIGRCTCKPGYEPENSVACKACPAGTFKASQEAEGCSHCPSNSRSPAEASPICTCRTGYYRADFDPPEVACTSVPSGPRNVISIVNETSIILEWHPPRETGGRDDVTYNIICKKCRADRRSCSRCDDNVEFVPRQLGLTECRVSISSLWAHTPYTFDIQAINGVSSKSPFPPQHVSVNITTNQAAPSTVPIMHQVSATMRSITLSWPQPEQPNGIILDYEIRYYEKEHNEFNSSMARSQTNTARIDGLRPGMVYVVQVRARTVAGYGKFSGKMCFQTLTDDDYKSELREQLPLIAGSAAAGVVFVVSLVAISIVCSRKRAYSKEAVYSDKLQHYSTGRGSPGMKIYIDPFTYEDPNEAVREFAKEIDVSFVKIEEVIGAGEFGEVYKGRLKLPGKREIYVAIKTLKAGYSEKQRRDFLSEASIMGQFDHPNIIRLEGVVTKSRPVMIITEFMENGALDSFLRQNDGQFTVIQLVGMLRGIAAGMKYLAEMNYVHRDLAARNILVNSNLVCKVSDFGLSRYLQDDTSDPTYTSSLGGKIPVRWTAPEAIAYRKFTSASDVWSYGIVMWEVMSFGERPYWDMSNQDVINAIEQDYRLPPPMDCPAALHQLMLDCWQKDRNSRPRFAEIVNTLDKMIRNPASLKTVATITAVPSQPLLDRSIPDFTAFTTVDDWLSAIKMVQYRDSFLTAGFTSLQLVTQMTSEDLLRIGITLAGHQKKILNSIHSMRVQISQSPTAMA

Chain of Ephrin type-A receptor 7 (Homo sapiens) (Q15375 28-998 limits assumed): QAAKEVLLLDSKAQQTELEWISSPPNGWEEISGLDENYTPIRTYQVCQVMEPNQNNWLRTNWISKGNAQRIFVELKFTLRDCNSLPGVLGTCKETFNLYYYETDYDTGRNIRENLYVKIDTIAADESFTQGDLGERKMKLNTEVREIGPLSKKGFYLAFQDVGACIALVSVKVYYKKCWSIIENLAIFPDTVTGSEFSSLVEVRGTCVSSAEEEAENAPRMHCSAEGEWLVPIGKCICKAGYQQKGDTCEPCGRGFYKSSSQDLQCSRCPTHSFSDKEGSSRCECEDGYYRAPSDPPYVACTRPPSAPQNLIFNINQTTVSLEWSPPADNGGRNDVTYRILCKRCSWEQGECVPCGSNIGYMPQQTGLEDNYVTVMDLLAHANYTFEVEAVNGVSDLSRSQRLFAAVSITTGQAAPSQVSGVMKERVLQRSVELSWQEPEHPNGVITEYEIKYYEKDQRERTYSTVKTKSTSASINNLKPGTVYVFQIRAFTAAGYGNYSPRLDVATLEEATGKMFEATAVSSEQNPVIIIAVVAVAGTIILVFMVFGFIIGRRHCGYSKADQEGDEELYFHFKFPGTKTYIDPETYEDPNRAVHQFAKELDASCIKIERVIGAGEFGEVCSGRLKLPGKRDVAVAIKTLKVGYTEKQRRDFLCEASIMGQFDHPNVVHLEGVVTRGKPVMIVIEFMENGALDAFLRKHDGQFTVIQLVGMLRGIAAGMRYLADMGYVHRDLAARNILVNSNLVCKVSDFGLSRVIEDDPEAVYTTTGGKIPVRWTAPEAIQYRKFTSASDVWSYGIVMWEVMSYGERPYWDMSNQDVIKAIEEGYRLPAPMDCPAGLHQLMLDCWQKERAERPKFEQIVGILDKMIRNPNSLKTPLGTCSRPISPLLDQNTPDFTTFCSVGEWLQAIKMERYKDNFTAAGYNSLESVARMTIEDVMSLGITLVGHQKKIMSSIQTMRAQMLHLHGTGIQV
Chain of Ephrin type-A receptor 4 (Homo sapiens) (P54764 whole entry): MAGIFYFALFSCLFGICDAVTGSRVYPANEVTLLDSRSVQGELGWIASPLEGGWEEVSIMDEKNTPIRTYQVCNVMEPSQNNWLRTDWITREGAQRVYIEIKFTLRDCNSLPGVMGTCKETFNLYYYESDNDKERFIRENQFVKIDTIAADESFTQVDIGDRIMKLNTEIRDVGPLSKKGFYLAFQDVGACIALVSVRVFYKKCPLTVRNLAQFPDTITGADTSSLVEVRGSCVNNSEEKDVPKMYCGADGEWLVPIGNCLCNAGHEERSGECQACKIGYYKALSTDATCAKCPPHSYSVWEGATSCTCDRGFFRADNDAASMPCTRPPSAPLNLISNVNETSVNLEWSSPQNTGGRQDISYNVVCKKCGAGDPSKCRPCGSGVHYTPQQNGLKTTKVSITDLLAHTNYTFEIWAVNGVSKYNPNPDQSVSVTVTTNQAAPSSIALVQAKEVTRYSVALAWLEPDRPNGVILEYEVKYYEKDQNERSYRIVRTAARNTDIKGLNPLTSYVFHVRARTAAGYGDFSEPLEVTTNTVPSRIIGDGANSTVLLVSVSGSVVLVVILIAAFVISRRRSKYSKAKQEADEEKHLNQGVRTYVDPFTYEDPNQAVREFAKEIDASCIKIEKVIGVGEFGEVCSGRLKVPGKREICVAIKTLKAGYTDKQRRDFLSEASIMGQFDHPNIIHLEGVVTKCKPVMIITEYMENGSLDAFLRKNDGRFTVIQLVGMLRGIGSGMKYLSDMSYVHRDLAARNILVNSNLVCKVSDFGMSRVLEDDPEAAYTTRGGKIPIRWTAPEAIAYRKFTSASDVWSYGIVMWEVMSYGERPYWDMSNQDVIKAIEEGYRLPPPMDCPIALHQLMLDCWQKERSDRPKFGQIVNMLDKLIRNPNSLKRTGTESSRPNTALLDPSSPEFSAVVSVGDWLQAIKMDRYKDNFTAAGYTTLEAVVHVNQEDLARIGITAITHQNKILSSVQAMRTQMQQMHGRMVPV
Chain of Ephrin type-A receptor 5 (Homo sapiens) (P54756 whole entry): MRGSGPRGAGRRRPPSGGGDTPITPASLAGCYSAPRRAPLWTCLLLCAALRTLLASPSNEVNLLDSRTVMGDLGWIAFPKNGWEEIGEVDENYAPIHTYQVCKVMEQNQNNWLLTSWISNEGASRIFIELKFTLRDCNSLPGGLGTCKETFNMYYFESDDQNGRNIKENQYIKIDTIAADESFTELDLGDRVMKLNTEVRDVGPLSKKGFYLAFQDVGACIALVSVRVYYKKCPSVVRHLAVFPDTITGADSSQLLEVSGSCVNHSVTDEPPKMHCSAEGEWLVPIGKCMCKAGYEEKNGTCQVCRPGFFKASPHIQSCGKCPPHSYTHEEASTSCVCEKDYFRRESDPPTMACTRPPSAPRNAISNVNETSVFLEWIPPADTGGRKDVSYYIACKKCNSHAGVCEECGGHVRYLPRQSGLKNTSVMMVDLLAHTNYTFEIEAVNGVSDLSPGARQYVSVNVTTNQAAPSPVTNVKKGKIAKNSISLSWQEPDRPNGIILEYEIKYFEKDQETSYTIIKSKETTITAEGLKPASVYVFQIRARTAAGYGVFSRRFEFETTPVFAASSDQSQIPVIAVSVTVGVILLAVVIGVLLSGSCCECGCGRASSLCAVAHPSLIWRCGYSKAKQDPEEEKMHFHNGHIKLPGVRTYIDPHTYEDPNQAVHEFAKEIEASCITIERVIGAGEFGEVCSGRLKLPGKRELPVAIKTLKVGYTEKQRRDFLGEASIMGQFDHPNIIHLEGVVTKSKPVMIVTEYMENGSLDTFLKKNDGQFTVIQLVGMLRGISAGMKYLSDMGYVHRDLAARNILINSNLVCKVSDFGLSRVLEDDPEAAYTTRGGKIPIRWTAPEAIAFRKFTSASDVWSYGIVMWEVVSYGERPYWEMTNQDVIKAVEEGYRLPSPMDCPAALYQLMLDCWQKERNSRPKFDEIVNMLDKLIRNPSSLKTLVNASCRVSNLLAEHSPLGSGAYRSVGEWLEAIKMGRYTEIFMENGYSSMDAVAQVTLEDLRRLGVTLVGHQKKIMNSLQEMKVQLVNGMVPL

Nc1ncnc2c1c(-c1ccc(Oc3ccccc3)cc1)cn2C1CCCC1
residual activity [1]: 48%
residual activity [2]: 112%
residual activity [3]: 79%
residual activity [4]: 83%
residual activity [5]: 38%
residual activity [6]: 94%
residual activity [7]: 66%
residual activity [8]: 84%
residual activity [9]: 27%
residual activity [10]: 90%
